This is part of a sample that, as a whole, favours compounds with a hit. Of some 83,000 tested, about 20% had one in any assay.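 Step 1: grow cells in 96-well plates. Step 2: add test compound at a single concentration. Step 3: incubate 48 h. Step 4: record percent growth.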 Unmarked numbers belong to inactive results. Activity calls are given as the source filed them. How the source made its calls: active means growth percent below 10; inactive means the rest.
Each compound was assayed on SN12C renal (assay: NCI-60 one-dose screen, 48 h (100 = growth as untreated, 0 = no growth, -100 = all killed)). Conditions: 10 µM unless noted.
With `CC(C)(C)c1ccc2oc(=O)n(SC(Cl)(Cl)Cl)c2c1` the growth was 102%.
Work on `COc1ccc2nc(-c3ccc(Cl)cc3)cc(-c3nnc(SC/C(=N/O)c4ccccc4)o3)c2c1` yielded a growth of 17.5%.
`CCOC(=O)c1c(-c2ccc(O)cc2)c(C#N)c2c(C#N)c(N)nn2c1N` was tested, and the growth was 81.7%.
In the case of `C=CCn1c(SCC(=O)Nc2ccc(C(=O)/C=C/c3cc(OC)c(OC)c(OC)c3)cc2)nnc1-c1ccc(Cl)cc1`, the growth is reported as 27.9%.
Compound `CCOC(=O)c1ccc(Nc2ncnc3ccc(NC(=O)c4ccccc4)cc23)cc1` has a growth of 102%.
Work on `CCOC(=O)c1cnn(-c2nc(-c3ccc(F)cc3)c(C#N)c(N3CCOCC3)n2)c1N` yielded a growth of 93.9%.
In the case of `CSc1nc(-c2ccc(F)cc2)c(C#N)c(N2CCOCC2)n1`, the growth is reported as 98.8%.
Work on `c1ccc(Sc2ncccn2)nc1` yielded a growth of 106%.
In the case of `COc1ccc(/C=C/C(=O)/C=C(/C=C/c2ccc(OC)c(OC)c2)OB(F)F)cc1OC`, the growth is reported as -5.34% (active).
`Cc1cccc(NC(=O)c2sc3nc4c(cc3c2N)CN(Cc2ccccc2)CC4)c1C` gave a growth of 43.6%.
`Nc1c(C(=O)Nc2cccc3ccccc23)sc2nc3c(cc12)CCCCCC3` was tested, and the growth was 46%.
`O=C1c2ccccc2C(=O)c2c1oc1c2c(=O)[nH]c2ccccc21` showed a growth of 70.4%.
Work on `C=CCn1c(CN2CCN(c3cc4c(cc3F)c(=O)c(C(=O)O)cn4C3CC3)CC2)n[nH]c1=S` yielded a growth of 104%.
For `COc1cccc2c1-c1ccccc1C2=O`, the growth was 53.9%.
`COc1ccc2cc(/C=C3\N=C(c4cc(OC)c(OC)c(OC)c4)OC3=O)c(OC)nc2c1` showed a growth of 94.2%.
`C=CCn1c(SCC(=O)Nc2ccc(C(=O)/C=C/c3cc(OC)c(OC)c(OC)c3)cc2)nnc1-c1ccccc1` showed a growth of 93.1%.
Work on `O=C(CCCC(=O)Nc1ccc(-n2nnc3cc(Cl)c(Cl)cc32)cc1)Nc1ccc(-n2nnc3cc(Cl)c(Cl)cc32)cc1` yielded a growth of 40.5%.
`COc1ccc(Nc2cc(NC(=O)CNc3cc(OC)c(Cl)c(OC)c3Cl)ncn2)cc1` gave a growth of 89.2%.
With `COc1cc(NC(=O)Nc2cnc(Nc3ccc(N4CCOCC4)cc3)nc2Oc2ccc(C(F)(F)F)cc2)cc(OC)c1` the growth was 102%.
Work on `CCCCN(CCCC)CC(CN(CC)CC)OC(=O)Nc1ccccc1` (stereo not drawn) yielded a growth of 94.4%.
With `N#Cc1ccc(N2Cc3cc(Cl)ccc3OC3=C2C(=O)N(Cc2ccccc2)C3=O)cc1` the growth was -39.5% (active).
For `Nc1c(C(=O)Nc2cccc3ccccc23)sc2nc3c(cc12)CCCCC3`, the growth was 43.4%.
`Cc1cc(C)cc(Nc2nccc(-c3c(-c4ccc(F)cc4)ncn3C3CCNCC3)n2)c1` showed a growth of 16.5%.
Work on `Nc1c(C(=O)Nc2cccc3ccccc23)sc2nc3c(cc12)COCC3` yielded a growth of 59.9%.
`CC(C)Cc1cc(CNC(=O)C2[C@H]3CN(C(=O)c4ccccc4)C[C@@H]23)nn1-c1ccccc1` (stereo partly drawn) gave a growth of 99.1%.
With `O=C1c2ccccc2C(=O)c2c1oc1c2c(=O)[nH]c2ccc(Cl)cc21` the growth was -26.3% (active).
For `C=C1C(=O)O[C@H]2[C@H]1CC/C(C=Nc1c(N)cc(F)cc1Br)=C\CC[C@@]1(C)O[C@@H]21`, the growth was 76.1%.
For `Nc1ccc2c(c1)C(=O)C(=O)c1c-2nc2ccccn12`, the growth was -81% (active).
For `C#C[C@@]1(O)[C@@H](CO)O[C@@H](n2cc(F)c3c(N)ncnc32)[C@@H]1O`, the growth was 2.43% (active).
`C=C(C)[C@@H]1CCC=C2CC[C@]3(C)[C@H](CC[C@@H]4[C@@]5(C)CCCNC(C)(C)[C@@H]5CC[C@]43C)[C@H]21` showed a growth of 65.2%.
`COc1ccc(/C=C/C(=O)C(CC2CCC2)C(=O)/C=C/c2ccc(OC)c(OC)c2)cc1OC` was tested, and the growth was -20.7% (active).
`CCOC(=O)C1=C(C)n2nc(CC#N)c(C#N)c2NC1c1ccc(CC)cc1` (stereo not drawn) gave a growth of 100%.
`CCCCc1ccc(N=Nc2ccc(OCC[N+](C)(C)C)cc2)cc1` showed a growth of 31%.
In the case of `CC(C)NS(=O)(=O)c1cccc(-c2ccc3c4c(n(CCCN(C)C)c(=O)c3c2)-c2ccccc2C4=O)c1`, the growth is reported as 97.2%.
With `COc1ccc2[nH]c(=O)c(/C=C/C(=O)c3ccccc3OC)cc2c1` the growth was 8.57% (active).
With `CCOC(=O)c1c(C)nc2c(c1N)/C(=C/c1cccs1)C(=O)N2Cc1ccccc1` the growth was 73.2%.
For `C/C(=N/Nc1nc2ccccc2n1C)c1ccccn1`, the growth was 10.1%.
Work on `CC(C)NS(=O)(=O)c1cccc(-c2ccc3c(=O)n(CCCN)c4c(c3c2)C(=O)c2ccccc2-4)c1` yielded a growth of 113%.

Source: PubChem BioAssay (NCI)
